# According to the supplement of paper PMC8728848:
# This excerpt belongs to a sample that is enriched for the strongest signals.
# B1: Mg1lysM (Mycosphaerella graminicola) (protein)
# chain: QRNPITITPQFDCGATNSQQYVARSGDTLTKIAQEIYHDVVGVCDIARANNLADPNRIDAGTPYTIPINCQTYDRNSCL
# What was measured:
# Assay in all cases: glycan array binding signal (z-score within array); higher = stronger binding
# Conditions in all cases: glycan notation: IUPAC condensed, linker removed
# [1] = target: Fuc(a1-2)Gal(b1-3)GlcNAc(b1-3)Gal(b1-4)Glc
# In short: (§1)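 From the Consortium for Functional Glycomics database, 3228 arrays were curated, keeping only those whose protein sequence was available. Binding is given as a within-array Z-score averaged across arrays sharing a protein sequence and across linkers. Negative Z-scores can be read as non-binding.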
# [2] = target: Fuc(a1-2)Gal(b1-3)[Fuc(a1-4)]GlcNAc(b1-3)[Gal(b1-4)GlcNAc(b1-6)]Gal(b1-4)Glc
# In short: as §1
# Fuc(a1-2)Gal(b1-4)Glc = target: Fuc(a1-2)Gal(b1-4)Glc
# In short: as §1
# [3] = target: Fuc(a1-2)Gal(b1-4)GlcNAc(b1-3)Gal(b1-4)GlcNAc(b1-2)Man(a1-3)[Fuc(a1-2)Gal(b1-4)GlcNAc(b1-3)Gal(b1-4)GlcNAc(b1-2)Man(a1-6)]Man(b1-4)GlcNAc(b1-4)GlcNAc
# In short: as §1
# [4] = target: Fuc(a1-2)Gal(b1-4)[Fuc(a1-3)]GlcNAc(b1-2)Man(a1-3)[Fuc(a1-2)Gal(b1-4)[Fuc(a1-3)]GlcNAc(b1-2)Man(a1-6)]Man(b1-4)GlcNAc(b1-4)[Fuc(a1-6)]GlcNAc
# In short: as §1
# [5] = target: Fuc(a1-2)Gal3S(b1-4)GlcNAc
# In short: as §1
# [6] = target: Fuc(a1-2)[GalNAc(a1-3)]Gal(b1-4)GlcNAc(b1-2)Man(a1-3)[Fuc(a1-2)[GalNAc(a1-3)]Gal(b1-4)GlcNAc(b1-2)Man(a1-6)]Man(b1-4)GlcNAc(b1-4)[Fuc(a1-6)]GlcNAc
# In short: as §1
# [7] = target: Fuc(a1-3)[Gal3S(b1-4)]GlcNAc
# In short: as §1
# Fuc(a1-4)GlcNAc = target: Fuc(a1-4)GlcNAc
# In short: as §1
# Gal(a1-3)Gal = target: Gal(a1-3)Gal
# In short: as §1
# [8] = target: Gal(a1-3)Gal(b1-3)[Fuc(a1-4)]GlcNAc(b1-2)Man(a1-3)[Gal(a1-3)Gal(b1-3)[Fuc(a1-4)]GlcNAc(b1-2)Man(a1-6)]Man(b1-4)GlcNAc(b1-4)GlcNAc
# In short: as §1
# [9] = target: Gal(a1-4)Gal(b1-4)GlcNAc(b1-2)Man(a1-3)[Gal(a1-4)Gal(b1-4)GlcNAc(b1-2)Man(a1-6)]Man(b1-4)GlcNAc(b1-4)GlcNAc
# In short: as §1
# Gal(a1-6)Glc = target: Gal(a1-6)Glc
# In short: as §1
# Gal(b1-3)Gal = target: Gal(b1-3)Gal
# In short: as §1
# [10] = target: Gal(b1-3)GlcNAc(b1-2)Man(a1-3)[GlcNAc(b1-4)][Gal(b1-3)GlcNAc(b1-2)Man(a1-6)]Man(b1-4)GlcNAc(b1-4)GlcNAc
# In short: as §1
# [11] = target: Gal(b1-3)GlcNAc(b1-3)Gal(b1-4)GlcNAc(b1-2)[Gal(b1-3)GlcNAc(b1-3)Gal(b1-4)GlcNAc(b1-6)]Man(a1-6)[Gal(b1-3)GlcNAc(b1-3)Gal(b1-4)GlcNAc(b1-2)Man(a1-3)]Man(b1-4)GlcNAc(b1-4)[Fuc(a1-6)]GlcNAc
# In short: as §1
# [12] = target: Gal(b1-3)GlcNAc(b1-6)[Gal(b1-3)]GalNAc
# In short: as §1
# [13] = target: Gal(b1-4)GlcNAc(b1-2)Man(a1-6)Man(b1-4)GlcNAc(b1-4)GlcNAc
# In short: as §1
# Gal6S(b1-4)GlcNAc = target: Gal6S(b1-4)GlcNAc
# In short: as §1
# GalNAc(a1-3)GalNAc = target: GalNAc(a1-3)GalNAc
# In short: as §1
# [14] = target: GalNAc3S(b1-4)[Fuc(a1-3)]GlcNAc
# In short: as §1
# [15] = target: Glc(a1-4)Glc(a1-4)Glc(a1-4)Glc
# In short: as §1
# GlcA(b1-6)Gal = target: GlcA(b1-6)Gal
# In short: as §1
# [16] = target: GlcNAc(a1-4)Gal(b1-4)GlcNAc(b1-3)Gal(b1-4)Glc
# In short: as §1
# [17] = target: GlcNAc(b1-2)Man(a1-3)[GlcNAc(b1-2)Man(a1-6)]Man(b1-4)GlcNAc(b1-4)GlcNAc
# In short: as §1
# [18] = target: GlcNAc(b1-2)[GlcNAc(b1-4)]Man(a1-3)[GlcNAc(b1-4)][GlcNAc(b1-2)[GlcNAc(b1-6)]Man(a1-6)]Man(b1-4)GlcNAc(b1-4)[Fuc(a1-6)]GlcNAc
# In short: as §1
# [19] = target: GlcNAc(b1-3)Gal(b1-4)GlcNAc(b1-2)[GlcNAc(b1-3)Gal(b1-4)GlcNAc(b1-6)]Man(a1-6)[GlcNAc(b1-3)Gal(b1-4)GlcNAc(b1-2)Man(a1-3)]Man(b1-4)GlcNAc(b1-4)GlcNAc
# In short: as §1
# [20] = target: GlcNAc(b1-3)Gal(b1-4)GlcNAc(b1-3)Gal(b1-4)GlcNAc(b1-3)Gal(b1-4)GlcNAc(b1-2)Man(a1-3)[GlcNAc(b1-3)Gal(b1-4)GlcNAc(b1-3)Gal(b1-4)GlcNAc(b1-3)Gal(b1-4)GlcNAc(b1-2)Man(a1-6)]Man(b1-4)GlcNAc(b1-4)[Fuc(a1-6)]GlcNAc
# In short: as §1
# GlcNAc(b1-3)Man = target: GlcNAc(b1-3)Man
# In short: as §1
# [21] = target: GlcNAc(b1-4)GlcNAc(b1-4)GlcNAc
# In short: as §1
# [22] = target: GlcNAc(b1-4)GlcNAc(b1-4)GlcNAc(b1-4)GlcNAc(b1-4)GlcNAc
# In short: as §1
# [23] = target: GlcNAc(b1-4)GlcNAc(b1-4)GlcNAc(b1-4)GlcNAc(b1-4)GlcNAc(b1-4)GlcNAc
# In short: as §1
# [24] = target: Kdn(a2-3)Gal(b1-4)[Fuc(a1-3)]GlcNAc
# In short: as §1
# [25] = target: Neu5Ac(a2-3)Gal(b1-3)GlcNAc(b1-2)Man(a1-3)[GlcNAc(b1-4)][Neu5Ac(a2-3)Gal(b1-3)GlcNAc(b1-2)Man(a1-6)]Man(b1-4)GlcNAc(b1-4)GlcNAc
# In short: as §1
# [26] = target: Neu5Ac(a2-3)Gal(b1-3)GlcNAc(b1-2)[Neu5Ac(a2-3)Gal(b1-3)GlcNAc(b1-4)]Man(a1-6)[Neu5Ac(a2-3)Gal(b1-3)GlcNAc(b1-2)Man(a1-3)]Man(b1-4)GlcNAc(b1-4)GlcNAc
# In short: as §1
# [27] = target: Neu5Ac(a2-3)Gal(b1-3)[Fuc(a1-4)]GlcNAc
# In short: as §1
# [28] = target: Neu5Ac(a2-3)Gal(b1-4)GlcNAc(b1-2)Man(a1-3)[GlcNAc(b1-4)][Neu5Ac(a2-3)Gal(b1-4)GlcNAc(b1-2)Man(a1-6)]Man(b1-4)GlcNAc(b1-4)GlcNAc
# In short: as §1
# [29] = target: Neu5Ac(a2-3)Gal(b1-4)GlcNAc(b1-6)[Neu5Ac(a2-3)Gal(b1-3)]GalNAc
# In short: as §1
# [30] = target: Neu5Ac(a2-3)Gal(b1-4)GlcNAc6S
# In short: as §1
# [31] = target: Neu5Ac(a2-6)Gal(b1-4)GlcNAc(b1-2)Man(a1-3)[GlcNAc(b1-2)Man(a1-6)]Man(b1-4)GlcNAc(b1-4)GlcNAc
# In short: as §1
# [32] = target: Neu5Ac(a2-6)Gal(b1-4)GlcNAc(b1-3)Gal(b1-4)GlcNAc(b1-3)GalNAc
# In short: as §1
# [33] = target: Neu5Ac(a2-6)Gal(b1-4)GlcNAc(b1-3)GalNAc
# In short: as §1
# [34] = target: Neu5Ac(a2-6)GalNAc(b1-4)GlcNAc
# In short: as §1
# [35] = target: Neu5Ac(a2-6)GlcNAc(b1-4)GlcNAc(b1-4)GlcNAc
# In short: as §1
# Neu5Ac(b2-6)GalNAc = target: Neu5Ac(b2-6)GalNAc
# In short: as §1
# [36] = target: Neu5Gc(a2-3)Gal(b1-3)GlcNAc
# In short: as §1
# [37] = target: Neu5Gc(a2-8)Neu5Gc(a2-6)Gal(b1-4)GlcNAc
# In short: as §1
binder,measurement,setting,value
B1,glycan array binding signal (z-score),[1],-0.073
same,glycan array binding signal (z-score),[2],-0.074
same,glycan array binding signal (z-score),Fuc(a1-2)Gal(b1-4)Glc,-0.06
same,glycan array binding signal (z-score),[3],-0.081
same,glycan array binding signal (z-score),[4],0.076
same,glycan array binding signal (z-score),[5],-0.038
same,glycan array binding signal (z-score),[6],-0.079
same,glycan array binding signal (z-score),[7],-0.075
same,glycan array binding signal (z-score),Fuc(a1-4)GlcNAc,-0.078
same,glycan array binding signal (z-score),Gal(a1-3)Gal,-0.086
same,glycan array binding signal (z-score),[8],-0.048
same,glycan array binding signal (z-score),[9],-0.061
same,glycan array binding signal (z-score),Gal(a1-6)Glc,-0.075
same,glycan array binding signal (z-score),Gal(b1-3)Gal,-0.061
same,glycan array binding signal (z-score),[10],0.125
same,glycan array binding signal (z-score),[11],0.02
same,glycan array binding signal (z-score),[12],-0.054
same,glycan array binding signal (z-score),[13],-0.083
same,glycan array binding signal (z-score),Gal6S(b1-4)GlcNAc,-0.051
same,glycan array binding signal (z-score),GalNAc(a1-3)GalNAc,0.308
same,glycan array binding signal (z-score),[14],0.01
same,glycan array binding signal (z-score),[15],-0.073
same,glycan array binding signal (z-score),GlcA(b1-6)Gal,-0.062
same,glycan array binding signal (z-score),[16],-0.084
same,glycan array binding signal (z-score),[17],-0.057
same,glycan array binding signal (z-score),[18],-0.071
same,glycan array binding signal (z-score),[19],-0.06
same,glycan array binding signal (z-score),[20],-0.081
same,glycan array binding signal (z-score),GlcNAc(b1-3)Man,-0.057
same,glycan array binding signal (z-score),[21],16.5
same,glycan array binding signal (z-score),[22],11.9
same,glycan array binding signal (z-score),[23],7.47
same,glycan array binding signal (z-score),[24],-0.081
same,glycan array binding signal (z-score),[25],-0.076
same,glycan array binding signal (z-score),[26],0.149
same,glycan array binding signal (z-score),[27],-0.096
same,glycan array binding signal (z-score),[28],-0.076
same,glycan array binding signal (z-score),[29],-0.062
same,glycan array binding signal (z-score),[30],-0.075
same,glycan array binding signal (z-score),[31],-0.054
same,glycan array binding signal (z-score),[32],-0.091
same,glycan array binding signal (z-score),[33],-0.076
same,glycan array binding signal (z-score),[34],0.004
same,glycan array binding signal (z-score),[35],4.06
same,glycan array binding signal (z-score),Neu5Ac(b2-6)GalNAc,-0.076
same,glycan array binding signal (z-score),[36],-0.04
same,glycan array binding signal (z-score),[37],-0.072
